In all, about 33,000 sequences were measured (“E-score (-0.5 to 0.5)”: median about -0.0059, highest 2% from about 0.26 on). This is one part of a sample in which the highest values are shown more often than they occur.
molecular target: T1, Cin5 (UniProt P40917); experiment: PBM E-score (8-mer binding enrichment) (E-score (-0.5 to 0.5)); higher = stronger / more preferred TF binding; conditions: protein concentration: 100 nM; construct: GST-full length
T1 sequence: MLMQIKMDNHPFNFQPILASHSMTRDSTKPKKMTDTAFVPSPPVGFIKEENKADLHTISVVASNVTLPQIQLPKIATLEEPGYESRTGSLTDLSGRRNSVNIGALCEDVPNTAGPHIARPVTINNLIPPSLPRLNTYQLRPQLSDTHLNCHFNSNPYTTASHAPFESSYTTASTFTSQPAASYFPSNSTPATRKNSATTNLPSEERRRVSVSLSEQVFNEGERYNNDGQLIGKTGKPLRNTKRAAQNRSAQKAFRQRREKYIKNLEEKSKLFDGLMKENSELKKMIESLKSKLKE
Procedure: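 Universal 'all 10-mer' protein binding microarrays (Agilent AMADID 015681) probed with GST-tagged S. cerevisiae TFs (full-length or DBD) made by in vitro transcription/translation (PURExpress), about 100-200 nM. Bound TF was detected with fluorescent anti-GST. Each ungapped 8-mer (which stands for itself and its reverse complement) is scored by the PBM enrichment score (E-score), a modified Wilcoxon-Mann-Whitney statistic from -0.5 to +0.5, computed with the Universal PBM Analysis Suite. Scale: above 0.35 generally sequence-specific binding.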

Sequence	PBM E-score
AATAGATA	0.269
ATCTGGGC	-0.0822
AAATGATT	0.294
ATTCCACG	0.0808
AATTAGAC	0.0847
CACACACA	0.0837
AACAAGAT	0.146
ACATAACA	0.286
ACAACTTA	0.184
CAGGAGCG	-0.0881
GTACTCTA	-0.0538
GAATACTA	0.267
CTTACTAC	0.202
AAGTATTA	0.0531
AAAATATC	0.189
CAGCAAAG	-0.0276
ACTATCTA	0.148
CGTGCTTA	0.273
TTAGTAAA	0.269
CCCAGAAG	-0.167
GATCGTAA	0.116
AGATAACT	0.159
GTAACGCA	0.0946
GGGGATTA	0.253
CAAACTCG	0.0562

Sequence	PBM E-score
CAATTGGC	0.165
ACGTAACC	0.262
TATTAATA	0.297
CATTACGA	0.127
CTTACACC	-0.0748
GCAAGGGC	-0.235
AAACAGCA	0.0422
GGTCCTAA	-0.143
AATTAGAG	0.146
CATATTTC	0.0909
AGCAGCGC	-0.0185
AATACGTA	0.313
AGCTGTAG	0.139
ACTTCATC	-0.0118
ACCCTTAG	-0.101
AAAAGCTG	-0.148
ATTAATGC	0.19
ACTGCCCC	-0.125
GAATGGAA	0.181
AATATGAT	0.297
GAACGTTA	-0.104
AAGACAAC	0.274
TAACATAA	0.317
ATTATCAG	0.119
CGTAATCC	0.383

Sequence	PBM E-score
ATGTGCGA	-0.106
AACAAGTA	0.0249
TATATGAA	0.129
ATAATCGG	0.291
TATATATA	0.369
ATAATCAG	0.285
AGGAATGA	0.0586
CAACGTAA	0.204
ATACTTCG	0.129
CGTTGGGC	-0.0408
CTCCGCCC	-0.173
TGATTACA	0.301
GGGAATGA	0.277
AAACATAA	0.199
CACCTCTA	0.0362
GCCTATTA	0.177
GTAAGTAA	0.24
GAAGTGAA	0.202
CTTATTCC	0.117
GGAACAAC	0.0525
ATGCGCAT	0.332
CCTTGAGC	-0.155
AGGAGCCG	-0.317
ACTCCTAA	0.00319
AGCCTTAG	-0.197

Sequence	PBM E-score
CATAATTC	0.138
CCCGCGCG	0.138
GAATCGCA	-0.0879
ACGCTTAT	0.101
ATCACATG	0.00787
ATCGCCCA	-0.11
CAACCGTC	-0.179
AAACTCAT	0.205
AACCCTTA	0.168
CGACATCA	0.137
AAAGATTA	0.249
ATTTTATG	0.208
ACTATGTA	0.202
CGTACATA	0.191
AACAAGTT	0.0368
CTGTCTAA	-0.0712
AACGATAT	0.285
CTTAGGTA	0.337
GAAATATC	0.111
AAATAGAC	0.143
AATTGGGT	0.319
GGTGGGAC	-0.313
ATTGTTAA	0.0779
AACGTAAA	0.21
CTATAAAC	-0.00307

Sequence	PBM E-score
CATAATTA	0.308
GTAGATTA	0.232
CAGAGCAC	-0.123
CCCTGGTA	-0.196
GAAGTCCA	-0.133
AACGATAC	0.0238
ATAAAAAT	0.0935
GAAGATTC	0.0827
TGCTGCCA	-0.0641
GACCGCGA	-0.129
CTCGACCC	-0.157
CGTGATTA	0.273
AACTATAG	0.051
AAGGTATA	-0.0348
CCGCCTAA	-0.0943
AATATTGC	0.235
AAAGACGA	0.036
GCATAAAC	0.115
AGCGGGCG	-0.0666
AAGTCTAA	-0.0864
AAATGTAA	0.14
ATGCTTAC	0.265
AATGGCAC	0.00736
ATCTAATC	0.306
GCACGTAA	-0.00694

Sequence	PBM E-score
GACTTGAC	-0.208
AATTCACA	0.258
ACTACATA	0.207
AACAAAAA	0.209
AGTCGGCA	-0.0519
CATTGCAA	-0.0643
GCGATTCA	0.0512
ACGGCCGA	0.0311
ACAACTTC	0.296
AACCCTGA	0.131
GCACTGAA	-0.0379
ATAATTAC	0.365
CAAACTAC	0.0495
GCACTCCA	-0.111
TATACAAA	0.169
TTATTAAA	0.278
CTCTGGCC	-0.234
AAGGTCGA	0.146
CAGTATTA	0.294
CTTATCAA	0.278
AATACGTG	-0.0461
CCGTTACG	0.0353
AATTACTA	0.212
CGCATCGA	0.182
CCTGGACG	-0.179

Sequence	PBM E-score
TATAATGA	0.21
ATTGTTTC	0.275
ACGTAAAG	0.191
GGTGCTTA	0.0985
AGAGACTC	-0.0094
AACACTCA	0.182
GTTATCTA	0.131
GCTTACCA	0.381
AGCGCTTA	0.157
ACCGGCGC	0.0762
AAGAGTCA	-0.12
ACATGGCT	-0.0786
CCGGGGCG	-0.146
CTGATCGC	0.0487
ATTACCAC	0.151
AGTATAAT	0.301
CACGGGGG	-0.401
AAAACGGA	0.0411
GCGCGGCC	-0.0214
CGGGGGTC	-0.417
CAGGGACA	-0.0907
AAACATGC	0.0556
